Experiment [1] in a line: qHTS drug screen for cell cycle checkpoint inhibitors in PARPi-resistant BRCA-mutant ovarian cancer cell lines. (AID 1963452; calls by dose curve). The following applies: PEO1/OlaR viability, CellTiter-Glo luminescence, 96 h, stronger effect = lower value. In a few lines:
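PEO1, PEO4 and PEO1/OlaR ovarian cancer cells, 600 per well, exposed 96 h at 37C to a dilution series. Viability read by CellTiter-Glo luminescence, normalized to DMSO and empty wells; activity summarized as Z-AUC.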

In experiment [2] the target is Cytochrome P450 2C9 (Homo sapiens) (UniProt P11712). Put plainly: qHTS for inhibitors of CYP2C9 against the NCATS DSHEA and TCM libraries (AID 1919973).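 Further: luminogenic pro-luciferin CYP2C9 substrate turned into luciferin with NADPH regeneration; on the % scale 0 is the no-effect control and ±100 the full control effect.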 The settings on record: recombinant CYP2C9 enzyme activity, luminescence; series mostly up to 34.1 µM. In a few lines: (§1)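 Isoform-specific enzyme and substrate levels; enzyme-free wells as background. Reaction: 1x NADPH regenerating system, 30-45 min, room temperature, shielded from light; luminescent detection reagent added, 30 min.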

Experiment [3] concerns the target Cytochrome P450 2C19 (Homo sapiens) (UniProt P33261). Put plainly: qHTS for inhibitors of CYP2C19 against the NCATS DSHEA and TCM libraries (AID 1919974).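 Further: luminescence from luciferin released by CYP2C19 oxidation of a pro-luciferin substrate; on the % scale 0 is the no-effect control and ±100 the full control effect.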 The settings on record: CYP2C19 enzyme inhibition, luminescence qHTS; series mostly up to 34.1 µM. In a few lines:
as §1

Experiment [4] can be described thus: KB-3-1 P-gp reporter qHTS against the NCATS DSHEA and TCM libraries (AID 1919975). Further: 0% is about no effect. The settings on record: KB-3-1 parental cells, CellTiter-Glo luminescence viability, 72 h; series mostly up to 26.1 µM. In a few lines: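 Cell viability qHTS: 500 KB-3-1 cells/well, substances in titration, ~72 h, 37C; luminescent CellTiter-Glo read.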
Experiment [5] addresses Cytochrome P450 1A2 (Homo sapiens) (UniProt P05177). Put plainly: qHTS for inhibitors of CYPIA2 against the NCATS DSHEA and TCM libraries (AID 1919976).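 Further: light from luciferin formed by CYP1A2 from a pro-luciferin substrate; on the % scale 0 is the no-effect control and ±100 the full control effect.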 The settings on record: recombinant CYP1A2 enzyme activity, luminescence; series mostly up to 37 µM. In a few lines:
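Furafylline served as the plate control. Compounds met CYP1A2 and pro-luciferin substrate 15 min before NADPH regeneration solution (1x) was added; after 30-45 min at RT, P450-Glo reagent was added for 30 min and luminescence was measured.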

The nature of experiment [6]: qHTS Counterscreen for compound interference against the NCATS DSHEA and TCM libraries (AID 1919978).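 Further: compounds preincubated with 1 µM D-luciferin or buffer before detection reagent; % of control where 0% means no effect.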 The following applies: firefly luciferase detection reagent interference, luminescence. An outline of the steps:
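Interference check: test samples were incubated with D-luciferin (final 1 uM) or buffer only for 15 min, room temperature, in a qHTS titration up to 39.8 uM, then developed with detection reagent and read by luminescence.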

Experiment [7] is described as follows: Dual reporter qHTS for agonist of Pregnane X Receptor (hPXR) against the NCATS DSHEA and TCM libraries: Fluorescence readout (AID 1920058). Further: potency means the concentration at half of the fitted maximal effect. The following applies: PXR dual reporter cells; series mostly up to 40 µM. In a few lines: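 In this qHTS counter-read, reporter-bearing HepG2 cells in charcoal-stripped serum received substances for approximately 24 h before viability was assessed fluorometrically with CellTiter-Fluor.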

Experiment [8] deals with Nuclear receptor subfamily 1 group I member 2 (Homo sapiens) (UniProt O75469). Put plainly: Dual reporter qHTS for agonist of Pregnane X Receptor (hPXR) against the NCATS DSHEA and TCM libraries: Luminescence readout (AID 1920059). Further: 0% is about no effect. The settings on record: hPXR dual reporter cells, luciferase luminescence agonist; series mostly up to 40 µM. In a few lines:
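hPXR-Luc HepG2 cells, 2000/well in 5% charcoal-stripped FBS medium, attached 5 h, then exposed 24 h at 37C to compounds. Viability by CellTiter-Fluor, then luciferase luminescence with ONE-Glo.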

Experiment [9] has the same target. Put plainly: Dual reporter qHTS for antagonist of Pregnane X Receptor (hPXR) against the NCATS DSHEA and TCM libraries: Luminescence Readout (AID 1920060).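 Further: HepG2 cells carrying hPXR luciferase reporter stimulated with rifampicin at 2 µM; 0% is about no effect.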 The following applies: hPXR dual reporter cells, luciferase luminescence, antagonist mode; series mostly up to 40 µM. In a few lines: (§2)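 HepG2 hPXR-Luc, 2000 cells/well, charcoal-stripped FBS medium; 5 h attach; RIF 2 uM final; 24 h 37C/5% CO2; CellTiter-Fluor 1 h, fluor 405/540; ONE-Glo 30 min RT, lum.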

Experiment [10] is described as follows: Dual reporter qHTS for antagonist of Pregnane X Receptor (hPXR) against the NCATS DSHEA and TCM libraries: Fluorescence Readout (AID 1920061). Further: 0% is about no effect. The settings on record: PXR dual reporter cells, antagonist mode; series mostly up to 40 µM. In a few lines: as §2
Experiment [11] is described as follows: qHTS for identification of novel therapeutic agents for treatment of microphthalmiaassociated transcription factor (MiT) renal cell carcinoma (RCC) (AID 1963991).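 Further: curves scaled with 100% = DMSO viability and 0% = empty wells.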 The settings on record: CellTiter-Glo, 48 h, stronger effect = lower value. In a few lines:
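UOK109/UOK124/UOK145 (TFE3 fusions, three partners); 500 cells/well; MIPE v4.0, 1912 cpds, 11 conc.; 48 h, 37 C; CellTiter-Glo, 15 min RT; lum. Norm.: DMSO 100%, empty 0%.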

Experiment [12] in a line: qHTS profiling for inhibitors of Plasmodium falciparum proliferation (AID 504749).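 Further: 0% = DMSO vehicle and full inhibition = artemisinin control; nearly all actives have a fitted effect of over 60% in size.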 The settings on record: P. falciparum in erythrocytes, SYBR Green DNA, 72 h, at 28.7 µM (top of the series). In a few lines: (§3)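 SYBR Green fluorescence (ex 485 nm, em 535 nm) reports parasite DNA after 72 h compound exposure of infected red cells at 0.3% parasitemia, 2.5% hematocrit; signal normalized to 0.29 uM artemisinin and vehicle wells.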

Another experiment concerns 3D7. The experiment is described as above. The settings on record: P. falciparum in erythrocytes, SYBR Green DNA, 72 h; series mostly up to 28.7 µM. In a few lines:
as §3

The next experiment deals with AA1029. The description is as above. The following applies: P. falciparum in erythrocytes, SYBR Green DNA, 72 h; series mostly up to 28.7 µM. In a few lines:
as §3

The subject of another experiment is AS120. The experiment is described as above. The settings on record: P. falciparum in erythrocytes, SYBR Green DNA, 72 h; series mostly up to 28.7 µM. In a few lines: as §3
In a further experiment the test system is ATS189. The description is as above. The following applies: P. falciparum in erythrocytes, SYBR Green DNA, 72 h; series mostly up to 28.7 µM. An outline of the steps: as §3
A further experiment relates to ATS95. The description is as above. The following applies: P. falciparum in erythrocytes, SYBR Green DNA, 72 h; series mostly up to 28.7 µM. An outline of the steps:
as §3

Another experiment relates to C2A. Described as above. The settings on record: P. falciparum in erythrocytes, SYBR Green DNA, 72 h; series mostly up to 28.7 µM. In a few lines: as §3
In a further experiment the test system is CP185. The experiment is described as above. The following applies: P. falciparum in erythrocytes, SYBR Green DNA, 72 h; series mostly up to 28.7 µM. In a few lines: as §3
Setting [13] is: measured here: PEO1 parental Z-AUC.
Setting [14] is: TFE3-RCC UOK109 viability, measured here: UOK109 Z-AUC.
Setting [15] is: TFE3-RCC viability, measured here: UOK124 Z-AUC.
The mark [16] stands for this setting: TFE3-RCC viability, measured here: UOK145 Z-AUC.

Inconclusive results are not listed. Activity calls are given as the source filed them. Unless noted, the call rests on the fitted dose curve; in most records, active means well fitted curve in the direction sought with a large enough effect; inconclusive means small, poorly fitted or top-dose-only effect, or another doubt; inactive means no such curve, though single readings can be large; an effect the other way counts as inactive or inconclusive.

Nuclear receptor subfamily 1 group I member 2 (Homo sapiens), sequence (O75469 whole entry, looked up): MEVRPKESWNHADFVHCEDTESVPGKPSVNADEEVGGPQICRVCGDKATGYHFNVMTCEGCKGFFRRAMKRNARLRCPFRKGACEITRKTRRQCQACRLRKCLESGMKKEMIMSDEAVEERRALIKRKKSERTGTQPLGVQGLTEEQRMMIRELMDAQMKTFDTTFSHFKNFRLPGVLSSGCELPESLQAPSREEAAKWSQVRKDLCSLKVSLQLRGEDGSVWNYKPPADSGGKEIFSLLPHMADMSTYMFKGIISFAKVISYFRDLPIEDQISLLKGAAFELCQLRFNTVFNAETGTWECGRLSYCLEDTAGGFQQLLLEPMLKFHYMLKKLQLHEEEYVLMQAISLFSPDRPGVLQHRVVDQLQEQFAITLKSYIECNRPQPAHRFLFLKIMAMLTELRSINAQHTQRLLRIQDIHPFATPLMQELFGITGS
Cytochrome P450 2C9 (Homo sapiens), sequence (P11712 whole entry, looked up, canonical isoform): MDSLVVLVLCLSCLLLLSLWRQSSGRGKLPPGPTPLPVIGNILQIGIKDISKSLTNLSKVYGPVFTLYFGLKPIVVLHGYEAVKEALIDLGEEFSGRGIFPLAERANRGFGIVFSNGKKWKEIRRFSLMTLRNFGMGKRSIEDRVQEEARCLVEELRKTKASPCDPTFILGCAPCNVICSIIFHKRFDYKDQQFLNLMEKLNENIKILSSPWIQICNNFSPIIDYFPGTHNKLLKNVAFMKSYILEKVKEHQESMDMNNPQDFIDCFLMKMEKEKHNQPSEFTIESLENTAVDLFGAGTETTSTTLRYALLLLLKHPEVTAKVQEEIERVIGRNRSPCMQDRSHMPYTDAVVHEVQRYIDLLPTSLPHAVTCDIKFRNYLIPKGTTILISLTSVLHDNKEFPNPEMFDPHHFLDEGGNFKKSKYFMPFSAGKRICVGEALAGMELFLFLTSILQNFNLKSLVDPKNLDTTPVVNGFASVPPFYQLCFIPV
Cytochrome P450 2C19 (Homo sapiens), sequence (P33261 whole entry, looked up): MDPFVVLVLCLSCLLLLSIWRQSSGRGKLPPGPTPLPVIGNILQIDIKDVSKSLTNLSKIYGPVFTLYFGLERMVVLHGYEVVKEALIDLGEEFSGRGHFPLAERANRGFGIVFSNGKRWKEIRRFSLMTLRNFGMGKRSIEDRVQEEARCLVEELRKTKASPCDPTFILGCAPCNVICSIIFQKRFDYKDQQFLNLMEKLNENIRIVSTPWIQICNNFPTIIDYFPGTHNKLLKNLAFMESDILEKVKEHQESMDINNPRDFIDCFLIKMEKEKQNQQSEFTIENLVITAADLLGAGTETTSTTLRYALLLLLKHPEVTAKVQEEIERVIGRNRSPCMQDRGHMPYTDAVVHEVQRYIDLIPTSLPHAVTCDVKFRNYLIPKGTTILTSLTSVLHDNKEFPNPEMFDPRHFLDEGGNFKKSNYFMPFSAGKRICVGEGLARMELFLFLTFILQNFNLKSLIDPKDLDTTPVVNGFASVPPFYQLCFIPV
Cytochrome P450 1A2 (Homo sapiens), sequence (P05177 whole entry, looked up): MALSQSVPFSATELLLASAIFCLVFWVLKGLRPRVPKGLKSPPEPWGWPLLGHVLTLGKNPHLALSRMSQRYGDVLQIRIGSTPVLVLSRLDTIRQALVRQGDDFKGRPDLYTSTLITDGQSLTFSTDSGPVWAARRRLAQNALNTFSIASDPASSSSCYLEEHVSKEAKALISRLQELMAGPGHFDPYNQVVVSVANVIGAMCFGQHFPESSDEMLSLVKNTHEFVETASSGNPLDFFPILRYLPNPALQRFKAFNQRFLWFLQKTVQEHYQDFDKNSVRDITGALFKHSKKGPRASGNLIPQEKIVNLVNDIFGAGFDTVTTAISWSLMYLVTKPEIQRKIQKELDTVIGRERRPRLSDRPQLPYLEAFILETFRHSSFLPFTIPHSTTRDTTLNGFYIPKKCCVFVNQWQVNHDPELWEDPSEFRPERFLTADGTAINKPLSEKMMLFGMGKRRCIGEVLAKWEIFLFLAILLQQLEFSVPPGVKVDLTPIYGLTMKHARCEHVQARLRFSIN

Turning to `C[C@@H](O[C@H]1OCCN(Cc2n[nH]c(=O)[nH]2)[C@@H]1c1ccc(F)cc1)c1cc(C(F)(F)F)cc(C(F)(F)F)c1`, the Z-AUC in experiment [1] is -0.0654 (inactive); in experiment [1] (setting [13]), -0.373; in experiment [1] (measured here: PEO4 Z-AUC), -0.245.
On to `Cn1c(=O)c(Oc2ccc(F)cc2F)cc2cnc(NC3CCOCC3)nc21`, for which the Z-AUC is 1.26 (inactive) in [1], 1.1 in experiment [1] (setting [13]) and 1.01 in experiment [1] (measured here: PEO4 Z-AUC).
As for `CCN1CCC(n2cc(CNc3cc(Cl)c4ncc(C#N)c(Nc5ccc(F)c(Cl)c5)c4c3)nn2)CC1`, the Z-AUC in [1] is -1.28 (inactive); in [1] (setting [13]) it was -0.754; in [1] (measured here: PEO4 Z-AUC) it was -1.71.
Consider `COc1cc2nccc(Oc3ccc(NC(=O)Nc4cc(C)on4)c(Cl)c3)c2cc1OC`, for which the Z-AUC is -0.11 (inactive) in [1], 0.0474 in experiment [1] (setting [13]) and 0.0316 in [1] (measured here: PEO4 Z-AUC).
`OC[C@H]1O[C@@H](OCCc2ccc(O)cc2)[C@H](O)[C@@H](O)[C@H]1O`: the Potency entry in [2], in experiment [3], in experiment [7] and in [8] was “inactive” throughout. The result in [4], in experiment [5], in [9] and in experiment [10] was inactive. In addition, the max response in experiment [6] is 1.11% (inactive). In addition, the z-score in [11] (setting [14]) was 0.167; in experiment [11] (setting [15]), 0.0834; in experiment [11] (setting [16]) it was -0.171.
Regarding `CC(=O)Nc1cccc(-n2c(=O)n(C3CC3)c(=O)c3c(Nc4ccc(I)cc4F)n(C)c(=O)c(C)c32)c1`, the Z-AUC in experiment [1] is -0.972 (inactive); in [1] (setting [13]), -1.33; in experiment [1] (measured here: PEO4 Z-AUC), -1.07.
Take `Cc1cc2nc3c(=O)[nH]c(=O)nc-3n(CC(O)C(O)C(O)CO)c2cc1C` (configuration not stated): the Potency entry (in experiment [2]; in experiment [8]; in the experiment on 3D7; in the experiment with AA1029; in the experiment on AS120; in the experiment on ATS189) was “inactive” in each case. Besides, the Potency entry in the experiment with ATS95 and with C2A was “inactive” each time. In addition, the outcome (in experiment [4]; in [9]; in [10]; in the experiment with CP185) was inactive. In experiment [6], the max response is 1.01% (inactive). In addition, in experiment [7], the Potency was 28.2 µM (active). Moreover, the z-score in experiment [11] (setting [14]) is 1.42; in experiment [11] (setting [15]), 0.421; in experiment [11] (setting [16]), 0.538. In addition, the activity, negative = inhibition in experiment [12] (parasite line A) is -17.3% (inactive); in [12] (parasite line B), -10.6% (inactive).
As to `c1cc(OCCN2CCCCC2)cc(-c2n[nH]c3ccc(-c4ncn[nH]4)cc23)c1`, the Z-AUC in experiment [1] was -0.663 (inactive); in experiment [1] (setting [13]), -0.209; in experiment [1] (measured here: PEO4 Z-AUC), -0.626.
`CCCC1OC2C[C@@H]3[C@H]4CCC5=CC(=O)C=C[C@]5(C)[C@H]4C(O)C[C@]3(C)[C@]2(C(=O)CO)O1` (some centres not stated): the Z-AUC in experiment [1] was -0.0333 (inactive); in experiment [1] (setting [13]), 0.534; in experiment [1] (measured here: PEO4 Z-AUC) it was -0.396.

(Values after PubChem BioAssay (NCATS).)
